Source: PubChem
Shown are actives, neighbours in structure and some others; about 5.7% of the full set was active somewhere.
DAX1 inh-1: NR0B1 (DAX1) inhibition | P51843 | inhibition, % at 6.75 µM | 340,000 compounds, 0.99% hits | HEK293 Gal4-DAX1 luciferase reporter, luminescence;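 active = inhibition above the mean over all tested compounds plus 3 SD, cut at about 4.2% in these data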;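 also: inhibition shows as a rise in luminescence from relieved DAX1 repression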
AHR act: activates the human aryl hydrocarbon receptor | activation, % at 5 µM | 320,000 compounds, 2.5% hits | AID 2796 | P35869 | AHR-responsive luciferase reporter cells, luminescence; in the data active = activation above about 47%
Target sequence (P35869 whole entry, looked up): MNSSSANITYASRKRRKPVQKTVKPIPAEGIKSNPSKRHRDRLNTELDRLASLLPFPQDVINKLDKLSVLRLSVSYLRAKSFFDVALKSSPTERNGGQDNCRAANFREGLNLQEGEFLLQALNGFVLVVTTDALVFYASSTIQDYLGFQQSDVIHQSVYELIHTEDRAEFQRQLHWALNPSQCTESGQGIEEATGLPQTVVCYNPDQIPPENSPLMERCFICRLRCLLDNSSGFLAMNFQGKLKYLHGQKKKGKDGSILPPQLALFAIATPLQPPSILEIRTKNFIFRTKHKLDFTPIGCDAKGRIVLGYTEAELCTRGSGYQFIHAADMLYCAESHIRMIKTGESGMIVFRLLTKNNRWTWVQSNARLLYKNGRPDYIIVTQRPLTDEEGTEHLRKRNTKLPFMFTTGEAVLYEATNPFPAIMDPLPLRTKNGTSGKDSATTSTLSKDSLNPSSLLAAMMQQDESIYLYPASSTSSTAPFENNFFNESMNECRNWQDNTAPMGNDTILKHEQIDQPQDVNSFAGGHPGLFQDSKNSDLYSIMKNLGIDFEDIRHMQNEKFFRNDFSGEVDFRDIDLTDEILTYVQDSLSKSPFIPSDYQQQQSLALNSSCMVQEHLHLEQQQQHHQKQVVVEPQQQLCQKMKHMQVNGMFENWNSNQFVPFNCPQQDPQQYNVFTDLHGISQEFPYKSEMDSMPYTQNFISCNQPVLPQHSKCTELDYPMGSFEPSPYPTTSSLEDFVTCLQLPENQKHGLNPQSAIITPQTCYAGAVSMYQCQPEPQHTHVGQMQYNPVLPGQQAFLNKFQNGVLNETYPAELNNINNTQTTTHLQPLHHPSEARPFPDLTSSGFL
ssDAF-12 act: S. stercoralis DAF-12 activation, primary screen. 370,000 compounds, 1% hits. AID 652126. HEK293 ssDAF-12/GRIP1 lit1-tk-luc reporter, luminescence; % of 3 µM dafachronic acid response. activation, % at 6.8 µM;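 active = activation above the mean over all tested compounds plus 3 SD, cut at about 0.9% in these data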
DAX1 inh-2: blocks DAX1 repression of SF-1 activated StAR promoter | 370,000 compounds, 1.1% hits | AID 652010 | HEK293T StAR-luciferase reporter, SF-1/DAX-1 repression relief | inhibition, % at 6.8 µM;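 active = inhibition above the mean over all tested compounds plus 3 SD, cut at about 3.6% in these data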;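 also: higher inhibition means more luminescence from relief of DAX-1 repression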
hcDAF-12 act: activates DAF-12 receptor from parasite H. contortus. HEK293 hcDAF-12 lit1-tk-luc reporter, luminescence; 0% DMSO, 100% Δ7-dafachronic acid. activation, % at 6.8 µM. 370,000 compounds, 1.4% hits;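 active = activation above the mean of all tested compounds plus 3 SD, cut at about 5.5% in these data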
hgDAF-12 ag: activates the H. glycines DAF-12 receptor ligand-binding domain | AID 687014 | 370,000 compounds, 1.8% hits | HEK293 GAL4-hgDAF12 UAS-luciferase reporter, agonist luminescence; normalized to butyrate control | activation, % at 6.8 µM;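 active = activation above a cutoff set at the mean of all screened compounds plus 3 SD, cut at about 10% in these data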
LXR ag: counter-screen for hcDAF-12 agonists: agonists of human LXR-beta; shares compounds with hcDAF-12 act; HEK293 Gal4-LXR tk-luc reporter, luminescence, 24 h; normalized: DMSO 0%, positive control 100%; activation, % at 6.8 µM; 3,400 tested, under 10 active; AID 743027;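 active = mean percent activation of the reporter above a cutoff set as the average over tested compounds plus their standard deviation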
hcDAF12 conf: confirmation of H. contortus DAF-12 agonists; shares compounds with hcDAF-12 act; HEK293 hcDAF-12 lit1-tk-luc reporter, luminescence; % of Δ7-dafachronic acid response; activation, % at 6.8 µM; 3,400 compounds, 61% hits; AID 743032;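 active = mean activation across triplicate tests above the threshold derived from the earlier primary screen, cut at about 5.5% in these data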
hgDAF12 ag: confirmation of H. glycines DAF-12 agonists; shares compounds with hgDAF-12 ag; HEK293 GAL4-hgDAF12 luciferase reporter, agonist mode; percent of butyrate response; activation, % at 6.8 µM; 3,300 compounds, 80% hits;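 active = mean activation over triplicate wells above the hit cutoff derived from the earlier primary screen, cut at about 11% in these data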
LXRb DAF12 ctr: LXR-beta agonism as DAF-12 counter-screen. shares compounds with hgDAF-12 ag. HEK293 Gal4-LXR luciferase reporter, 24 h. activation, % at 6.8 µM. 3,300 tested, under 10 active;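 active = mean activation of the triplicate above a set limit carried over from the primary screen, none filed active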
Hits are given with their value.

What do the screens show for `O=C(NC1CCSc2ccccc21)c1ccccc1F` (stereo not given)?
DAX1 inh-1: inactive; AHR act: inactive; ssDAF-12 act: inactive; DAX1 inh-2: inactive; hcDAF-12 act: inactive; hgDAF-12 ag: inactive

What do the screens show for `O=c1[nH]c(N/N=C\c2ccc(F)cc2)nc2ccccc12`?
DAX1 inh-1: inactive; AHR act: inactive; ssDAF-12 act: 1.6; DAX1 inh-2: inactive; hcDAF-12 act: 8.4; hgDAF-12 ag: 15; LXR ag: inactive; hcDAF12 conf: inactive; hgDAF12 ag: 18; LXRb DAF12 ctr: inactive

What do the screens show for `Cn1c(O)c(N=NC(=O)c2ccco2)c2ccccc21`?
DAX1 inh-1: inactive; AHR act: inactive; ssDAF-12 act: 1.3; DAX1 inh-2: 4.2; hcDAF-12 act: 12.1; hgDAF-12 ag: 19.5; LXR ag: inactive; hcDAF12 conf: 14.1; hgDAF12 ag: 21.7; LXRb DAF12 ctr: inactive

Results for O=C(Nc1ccc2ccccc2n1)c1ccccc1 ?
DAX1 inh-1: inactive; AHR act: inactive; ssDAF-12 act: 1.1; DAX1 inh-2: inactive; hcDAF-12 act: 13; hgDAF-12 ag: 20; LXR ag: inactive; hcDAF12 conf: 12; hgDAF12 ag: 21; LXRb DAF12 ctr: inactive

How did CN(C)c1ccc(N=Nc2cccc3ccoc23)cc1 do in these assays?
DAX1 inh-1: 6.5; AHR act: inactive; ssDAF-12 act: 1.6; DAX1 inh-2: inactive; hcDAF-12 act: 16; hgDAF-12 ag: 19; LXR ag: inactive; hcDAF12 conf: 9.0; hgDAF12 ag: 20; LXRb DAF12 ctr: inactive

How did CCc1ccc(-c2cc(C(=O)O)c3ccccc3n2)s1 do in these assays?
DAX1 inh-1: inactive; ssDAF-12 act: 1.1; DAX1 inh-2: inactive; hcDAF-12 act: 11; hgDAF-12 ag: 17; LXR ag: inactive; hcDAF12 conf: 9.1; hgDAF12 ag: 14; LXRb DAF12 ctr: inactive

Results for CCc1[nH]nc(C(=O)N/N=C/c2ccncc2)c1C ?
DAX1 inh-1: inactive; AHR act: inactive; ssDAF-12 act: inactive; DAX1 inh-2: inactive; hcDAF-12 act: inactive; hgDAF-12 ag: inactive

What do the screens show for `CC(=O)Nc1ccc(/C=C/c2nc3ccccc3[nH]c2=O)cc1`?
DAX1 inh-1: inactive; AHR act: inactive; ssDAF-12 act: inactive; DAX1 inh-2: inactive; hcDAF-12 act: inactive; hgDAF-12 ag: inactive

Results for CCOC(=O)c1csc(-c2sccc2Br)n1 ?
DAX1 inh-1: inactive; AHR act: inactive; ssDAF-12 act: 0.9; DAX1 inh-2: inactive; hcDAF-12 act: 7.0; hgDAF-12 ag: 15.8; LXR ag: inactive; hcDAF12 conf: 5.8; hgDAF12 ag: 16.4; LXRb DAF12 ctr: inactive

How did O=C(/C=C/c1ccco1)Nc1ccc2c(c1)OCCO2 do in these assays?
DAX1 inh-1: inactive; AHR act: inactive; ssDAF-12 act: inactive; DAX1 inh-2: 4.4; hcDAF-12 act: 7.5; hgDAF-12 ag: 15.6; LXR ag: inactive; hcDAF12 conf: 8.9; hgDAF12 ag: 18.3; LXRb DAF12 ctr: inactive

Results for Cc1ccc([N+](=O)[O-])cc1S(=O)(=O)n1ccnc1C ?
DAX1 inh-1: inactive; AHR act: inactive; ssDAF-12 act: inactive; DAX1 inh-2: inactive; hcDAF-12 act: inactive; hgDAF-12 ag: inactive

Results for Cc1ccc(CSc2ccc(-c3ccco3)nn2)cc1 ?
DAX1 inh-1: inactive; AHR act: inactive; ssDAF-12 act: inactive; DAX1 inh-2: inactive; hcDAF-12 act: inactive; hgDAF-12 ag: inactive

What do the screens show for `CCCCOCCCNC(=O)C[C@@H]1C[C@]2(C(=O)OCC)CCC3=C2N(CCC3)C1=O`?
ssDAF-12 act: inactive; DAX1 inh-2: inactive; hcDAF-12 act: inactive; hgDAF-12 ag: inactive

Results for Cc1ccc(S(=O)(=O)Nc2ccc(O)c3ccccc23)c(C)c1 ?
DAX1 inh-1: inactive; ssDAF-12 act: inactive; DAX1 inh-2: inactive; hcDAF-12 act: inactive; hgDAF-12 ag: inactive

How did Cn1c(=O)c([N+](=O)[O-])c(NCc2ccccc2Cl)c2ccccc21 do in these assays?
DAX1 inh-1: inactive; AHR act: inactive; ssDAF-12 act: inactive; DAX1 inh-2: inactive; hcDAF-12 act: inactive; hgDAF-12 ag: inactive

How did CC(C)Cn1c(N)c(C(=O)COC(=O)[C@@H]2CCCN2C(=O)c2cccs2)c(=O)n(C)c1=O do in these assays?
DAX1 inh-1: inactive; AHR act: inactive; ssDAF-12 act: inactive; DAX1 inh-2: inactive; hcDAF-12 act: inactive; hgDAF-12 ag: inactive

Results for NNC(=O)c1cccc(COc2ccccc2Br)c1 ?
DAX1 inh-1: inactive; AHR act: inactive; ssDAF-12 act: 1.2; DAX1 inh-2: inactive; hcDAF-12 act: 7.2; hgDAF-12 ag: 16; LXR ag: inactive; hcDAF12 conf: 6.5; hgDAF12 ag: 15; LXRb DAF12 ctr: inactive

How did CCN(C(=O)C1CCN(S(=O)(=O)c2ccc3c(c2)oc(=O)n3C)CC1)c1cccc(C)c1 do in these assays?
DAX1 inh-1: inactive; AHR act: inactive; ssDAF-12 act: inactive; DAX1 inh-2: inactive; hcDAF-12 act: inactive; hgDAF-12 ag: inactive

What do the screens show for `Clc1ccccc1Nc1nnc(-c2ccncc2)s1`?
DAX1 inh-1: inactive; AHR act: inactive; ssDAF-12 act: inactive; DAX1 inh-2: 4.4; hcDAF-12 act: 11; hgDAF-12 ag: 17; LXR ag: inactive; hcDAF12 conf: 6.7; hgDAF12 ag: 17; LXRb DAF12 ctr: inactive

What do the screens show for `CCOC(=O)[C@@H]1[C@H]2COc3ccccc3[C@H]2N2C(=O)N(c3ccc(C(F)(F)F)cc3)C(=O)[C@]12C`?
DAX1 inh-1: inactive; AHR act: inactive; ssDAF-12 act: inactive; DAX1 inh-2: inactive; hcDAF-12 act: inactive; hgDAF-12 ag: inactive

Results for CC(=O)NCCn1c(SCc2cccc([N+](=O)[O-])c2)nc2ccccc2c1=O ?
DAX1 inh-1: inactive; AHR act: inactive; ssDAF-12 act: inactive; DAX1 inh-2: inactive; hcDAF-12 act: inactive; hgDAF-12 ag: inactive

How did CCOC(=O)c1c(C)nc2c3ccccc3ccn12 do in these assays?
DAX1 inh-1: inactive; AHR act: 75; ssDAF-12 act: 2.7; DAX1 inh-2: 3.7; hcDAF-12 act: 9.7; hgDAF-12 ag: 19; LXR ag: inactive; hcDAF12 conf: 12; hgDAF12 ag: 17; LXRb DAF12 ctr: inactive

How did O=C(N/N=C/c1ccc(Br)s1)c1ccccn1 do in these assays?
DAX1 inh-1: inactive; AHR act: inactive; ssDAF-12 act: inactive; DAX1 inh-2: 4.5; hcDAF-12 act: 8.2; hgDAF-12 ag: 14; LXR ag: inactive; hcDAF12 conf: inactive; hgDAF12 ag: 14; LXRb DAF12 ctr: inactive
